ALOX12 inhib: inhibitors of human 12-lipoxygenase (ALOX12) | Potency, µM (highest dose often 57.1 µM), without a hit: at the highest dose activity change, negative = inhibition, usual class: inhibitors | purified 12-hLO, xylenol orange hydroperoxide absorbance | actives 0.12% (n = 150,000); also: potency is read from the fitted curve at half-maximal effect; nearly all actives have a fitted effect of over 55% in size
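Purified human 12hLO (150 nM), preincubated 15 min with compound, then 40 uM arachidonic acid for 30 min, room temperature, Hepes pH 7.0 with 0.01% Triton X-100. Hydroperoxide detected by ferrous iron/xylenol orange; 573/405 nm absorbance ratio gives reaction progress.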
HPGD inh: inhibitors of human 15-hydroxyprostaglandin dehydrogenase (HPGD). purified HPGD, NADH fluorescence kinetic, PGE2 substrate. P15428. Potency, µM, inactives show at the top dose activity change, negative = inhibition, hits mostly inhibitors. actives 4.3% (n = 150,000); active = well fitted inhibition curve with a large enough effect, not every such curve was filed as active; inconclusive = small, poorly fitted or top-dose-only effect, or another doubt; inactive = no such curve, though single readings can be large or run the other way; also: potency is read from the fitted curve at half-maximal effect
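20 nM HPGD preincubated 15 min at room temperature with compound in 50 mM Tris-HCl pH 8, 0.01% Tween 20. Started with 1 mM NAD+ and 30 uM prostaglandin E2; NADH fluorescence (360/450 nm) read 5 times over 30-s intervals, last minus first.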
IMPase inh: IMPase inhibition in cells | P97697 | CHO-M1 cells, IP1 accumulation, HTRF TR-FRET ratio | inhibition (IP1 accumulation), % at 46.1 µM | 120,000 tested, under 10 active | AID 901; active = well fitted curve in the direction sought with a large enough effect in the signal ratio, not every such curve was filed as active; inconclusive = small, poorly fitted or top-dose-only effect, or a change in a side signal; inactive = no such curve, though single readings can be large or run the other way; the % refers to the signal ratio;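 also: cells stimulated with carbachol in lithium chloride buffer; plate controls were DMSO basal wells for no effect and reference inhibitor wells for full effect; higher means more IMPase inhibition seen as more IP1 and lower FRET ratio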
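Cellular IMPase inhibition is scored as a rise in cytosolic IP1, detected by competitive TR-FRET between d2-labelled IP1 and a europium anti-IP1 antibody. M1-expressing CHO cells were stimulated with carbachol for 30 min at 37C, with lithium (50 mM LiCl) present in the buffer.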
IMPase Li inh: IMPase inhibition in cells with lithium potentiation; Potency, µM (titrated, usually from 59.4 µM), without a hit: at the top dose activity, negative = IMPase inhibition, most hits filed as inhibitors; CHO-M1 cells, IP1 TR-FRET (IP-One), carbachol + lithium; AID 1457; actives 0.35% (n = 210,000);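 also: IP1 builds up when IMPase is blocked and the TR-FRET signal falls; potency is read from the fitted curve at half-maximal effect; plate controls were basal vehicle for no effect and high inhibitor control for full effect; nearly all actives have a fitted effect of over 50% in size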
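Concentration–response in CHO-M1 cells, lithium-potentiated; 30 min at 37C. IP1 detected by competitive TR-FRET after 10 min lysis at RT. Hill-fitted AC50.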
ALOX15B inhib: inhibitors of human 15-lipoxygenase 2 (ALOX15B); O15296; purified 15hLO-2, xylenol orange hydroperoxide absorbance; Potency, µM (titrated, usually from 57.1 µM), inactives show top-dose activity change, negative = inhibition, actives largely listed as inhibitors; actives 0.56% (n = 110,000); AID 881; also: potency is read from the fitted curve at half-maximal effect; nearly all actives have a fitted effect of over 60% in size
Target sequence (O15296 whole entry, looked up): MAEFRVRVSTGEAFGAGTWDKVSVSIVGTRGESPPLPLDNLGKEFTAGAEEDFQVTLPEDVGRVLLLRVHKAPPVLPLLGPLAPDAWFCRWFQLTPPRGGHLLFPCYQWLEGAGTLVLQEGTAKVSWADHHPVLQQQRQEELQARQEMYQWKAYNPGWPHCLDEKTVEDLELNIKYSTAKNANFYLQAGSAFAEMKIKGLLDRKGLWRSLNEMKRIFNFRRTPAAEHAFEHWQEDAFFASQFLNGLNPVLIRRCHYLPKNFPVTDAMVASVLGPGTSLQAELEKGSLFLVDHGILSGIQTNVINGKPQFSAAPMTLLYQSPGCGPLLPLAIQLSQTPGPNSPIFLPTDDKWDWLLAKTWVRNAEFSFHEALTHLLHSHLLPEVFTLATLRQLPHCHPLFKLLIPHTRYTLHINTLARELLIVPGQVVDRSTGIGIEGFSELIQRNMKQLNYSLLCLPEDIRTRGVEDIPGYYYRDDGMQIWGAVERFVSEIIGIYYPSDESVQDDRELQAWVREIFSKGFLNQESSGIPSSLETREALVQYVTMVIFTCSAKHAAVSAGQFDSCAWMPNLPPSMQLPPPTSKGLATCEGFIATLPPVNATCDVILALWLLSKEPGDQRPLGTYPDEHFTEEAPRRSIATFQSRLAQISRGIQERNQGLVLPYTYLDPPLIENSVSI
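Read-out: hydroperoxide product oxidises ferrous iron, measured as xylenol orange complex via the 573-to-405 nm absorbance ratio after 30 min. Reaction: 50 nM enzyme, 15 min compound preincubation, 45 uM arachidonic acid, 90 min RT, Hepes pH 7.5 with Triton X-100.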
PNC inhibitor: inhibitors of perinucleolar compartment assembly | activity change (PNC), negative = inhibition, % at 10 µM | actives 3.1% (n = 140,000) | PC3M PTB-GFP, PNC prevalence imaging, 16 h; active compounds read low;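 active = readout at or below -70, meaning at least 70% loss of cells showing the perinucleolar compartment, a nuclear body marking cancer cells; inconclusive = readout between -30 and a set limit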;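 also: plate controls were DMSO wells for no effect and camptothecin positive control wells for full effect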
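Compounds are pinned in duplicate onto adhered PC3M cells stably expressing GFP-tagged PTB and incubated 16 h at 37 C. Cells are then fixed, nuclei stained with Hoechst, and PNC-positive cells counted.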
The depositor's hits bear a star; u = inconclusive; x = no result shown; [ ] = another dose, or the depositor's remark. Most compounds without a hit are left out; they make up all but 5.3% or so of the library. Unless noted, calls follow the shape of the dose curve; as a rule, active = well fitted curve in the direction sought with a large enough effect; inconclusive = small, poorly fitted or top-dose-only effect, or another doubt; inactive = no such curve, though single readings can be large; an effect the other way counts as inactive or inconclusive. Unless noted, % is scaled to controls: 0 for no effect and ±100 for the full control effect.

SMILES	ALOX12 inhib	HPGD inh	IMPase inh	IMPase Li inh	ALOX15B inhib	PNC inhibitor
COc1ccc(Br)cc1C(=O)N/N=C/c1ccc2c(c1)n(C)c(=O)n2C	1%	u	x	-23%	x	-82*
NC(=S)N/N=C/c1ccc(-c2cccc([N+](=O)[O-])c2)o1	u	16µM*	3	11%[38.3 µM]	-30%	11
CC(C(=O)N1CCOCC1)N1C(=O)c2cccc3cccc(c23)C1=O (stereo not drawn)	x	x	x	-1%	x	x
O=C(NCc1cccnc1)c1cccc(C(F)(F)F)c1	8%	-1%	7[1.84 µM]	2%[38.3 µM]	-12%[11.4 µM]	-94*
Cc1ccc(/C=C/C(=O)Nc2cccc3ncccc23)o1	0%	32µM*	0	2%	-11%	0
COc1ccc(-n2c(Cc3ccccc3)nnc2SCC(=O)N2CCCc3ccccc32)cc1	2%	-17%	-1	17%	x	-100*
O=C(c1cnccn1)N1CCC[C@@]2(CCN(C(c3ccccc3)c3ccccc3)C2)C1	-5%	-9%	x	19%	1%	x
O=C1C(=O)N(Cc2cccc([N+](=O)[O-])c2)c2ccccc21	1%	u	x	9%	x	155
CCCn1c(NC(=O)c2ccc(Br)cc2)nc2ccccc21	3%	u	u	28µM*	6%	-28
O=[N+]([O-])c1cccc(/C=N/n2cnnc2)c1O	3%	-11%	x	-6%	x	31
CN(C)c1ccc(NC(=O)/C=C/c2c(Cl)cccc2Cl)cc1	-2%	-8%	-4	-1%	x	-93*
O=C(O)CC(c1cccc2ccccc12)n1cccc1 (stereo not drawn)	2%	35µM*	-19	-21%[38.3 µM]	4%	44
O=C(Nc1ccc(C(=O)N2CCOCC2)cc1)Nc1ccc(Cl)cc1Cl	x	x	x	17%	x	x
Cc1onc(-c2ccccc2)c1C(=O)Nc1nnc(COc2ccc(Cl)cc2)s1	-11%	2.5µM*	1	7%[38.3 µM]	2%[2.29 µM]	u
CCCCCC(=O)N(O)C1CC(=O)N(c2ccccc2)C1=O (stereo not drawn)	-22%	16µM*	-11	-5%[38.3 µM]	-29%	36
Cc1nonc1C(=O)N/N=C/c1ccc(O)cc1O	x	x	x	5%	x	x
Cn1c(SCC(=O)Nc2cc(C(C)(C)C)nn2-c2ccccc2)nc2ccccc21	0%	-1%	13	-1%	x	-14
Cc1cccc(S(=O)(=O)c2c(N)n(-c3ccccc3)c3nc4ccccc4nc23)c1	1%	u	x	-9%	x	u
COCCn1c(C(=O)N2CCCC2)cc2c1C[C@H]1CN(C(=O)c3ccccc3)[C@@](Cc3ccc(OC)cc3)(C(=O)OC)[C@@H]21	-2%	-15%	x	-5%	2%	x
CC1CCN(C(=O)CSc2nnc(CSc3ncccn3)n2C)CC1	3%	-15%	-4	4%[38.3 µM]	-10%	32
Cn1cc(SCC(=O)N2CCOCC2)c2ccccc21	5%	-13%	7	9%[38.3 µM]	-9%	-108*
COC(=O)c1ccc(OCC(O)CN(CC(C)C)CC(C)C)cc1 (stereo not drawn)	-10%	x	11	x	2%	4
CCN(CC)c1ccc(NC(=O)COc2ccccc2C)cc1S(=O)(=O)Nc1ccccc1OC	0%	28µM*	-8	-1%	x	-13
CCOC(=O)c1sc(NC(=O)CSc2nccc(C)n2)c(C#N)c1C	-3%	-8%	2	31%[38.3 µM]	-11%	u
Cc1ccc2nc(SCc3nnc(-c4cccs4)o3)[nH]c2c1	-9%	32µM*	2	19%[38.3 µM]	0%	u
SMILES	ALOX12 inhib	HPGD inh	IMPase inh	IMPase Li inh	ALOX15B inhib	PNC inhibitor
CCOC(=O)c1c(NC(=O)C(Sc2ccccc2)c2ccccc2)sc(C(N)=O)c1C (stereo not drawn)	-2%	28µM*	12	15%[38.3 µM]	u	40
CC(C)(C)OC(=O)N1CCC[C@H]1C(O)(c1ccccc1)c1ccccc1	x	0%	x	12%	x	x
N#Cc1nc(-c2cccs2)oc1N1CCOCC1	-2%	u	-14	11µM*	-1%	u
CCCCc1ccc(CC(=O)O)cc1	-3%	32µM*	4	-25%[38.3 µM]	8%	u
Cc1ccc(OCCCCNC2CCCCC2)c(C)c1	x	x	x	12%	x	x
COCCn1cnnc1SCC(=O)Nc1cc(OC)c([N+](=O)[O-])cc1C	x	x	x	1%	x	x
O=C(c1cc(-c2ccncc2)nc2ccc(Br)cc12)N1CCN(c2ccccn2)CC1	-8%	-15%	2	-7%[38.3 µM]	25%	53
COc1ccc(-c2cc(CNC(=O)CN(C)Cc3ccccc3)on2)cc1	6%	25µM*	3	2%[38.3 µM]	15%	65
CC(NC(=O)C(=O)NN=C1CCCC1)c1ccccc1 (stereo not drawn)	x	x	x	2%	x	x
Oc1ccc(Br)cc1-c1cc(-c2ccccc2F)[nH]n1	-18%	4.5µM*	u	40%[38.3 µM]	-8%	18
NC(=O)c1nn(-c2cccc(Cl)c2)c(=O)cc1O	9%	-8%	4	11%[38.3 µM]	-7%	-100*
COc1cc(/C=N/N2C(=O)CSC2=S)cc(Br)c1O	x	x	x	5%	x	x
CCc1ccc(NS(=O)(=O)c2ccc3[nH]cc(C(=O)N(C)Cc4ccco4)c(=O)c3c2)cc1	u	-15%	-3	1%[38.3 µM]	-1%	-114*
CC(=O)Nc1cccc(NC(=O)c2cc(-c3cccnc3)nc3ccc(Br)cc23)c1	7%	-18%	-20	11µM*	11%	39
Cc1ccc(CN(C)C(=O)c2ccccc2Oc2ccccc2)o1	-14%	22µM*	2	4%[38.3 µM]	-23%	u
O=C(CN1CCCCCC1)N/N=C/c1ccc(Cl)c(Cl)c1	-3%	-20%	x	-16%	x	-6
S=c1[nH]nc(-c2ccco2)n1/N=C/c1ccc(Cl)cc1	-6%	3.5µM*	-1	4%	x	u
O=C(c1cnn2c(C(F)F)cc(C3CC3)nc12)N1CCCC1	2%	-24%	1	16%[38.3 µM]	-4%	23
CCN(CC)S(=O)(=O)c1ccc2oc(C(=O)N3CCc4ccccc4C3)c(C)c2c1	0%	28µM*	x	13%	x	u
CCN(CC)C(=O)CSc1nc2ncc(Br)cc2[nH]1	0%	x	10	x	-8%	u
CC1(C)C(=O)C=C[C@]2(C)C1CC(=O)[C@]1(C)C2CC[C@@]2(C)C(c3ccoc3)OC(=O)C3O[C@@]321 (stereo partly drawn)	-4%	-5%	x	0%	-10%	x
CCOC(=O)C1CCN(C(=O)COc2ccc(Br)cc2Br)CC1	x	x	x	1%	x	x
CCn1cnc2cc([N+](=O)[O-])ccc21	x	x	x	-11%	x	x
COc1cccc(Cn2c(=O)c(-c3ccc(F)cc3)nc3cnc(N4CCNCC4)nc32)c1	x	x	x	6%	51%	x
